These results are taken from ChEMBL document CHEMBL3988442, “University of Dundee, Small-Polar-MMV Screening Library” (2021).

SMILES strings stand for the structures. About 13,000 (27%) of roughly 48,000 compounds showed an effect of 50% or more. This is one part of the list.

The assay deals with Wolbachia pipientis. Nature of the assay: Anti-Wolbachia Cell-Based Screen. The class given is functional. On the set-up: scale not given: in the data most compounds retested in dose-response had high values. Particulars: 5 µM.
For the compound `COC(=O)c1ccc(N2CCN(C(=O)c3cc(C)on3)C(C)C2)cc1` (stereo unspecified), the “Percent Effect” value amounted to -4.868%.
For `O=C(Nc1ccccn1)C1=NN(c2ccccc2)C(=O)CN1`, the “Percent Effect” value amounted to -0.4273%.
With `CCN(CC)CCn1cnc(-c2ccccc2)c1-c1ncc[nH]1` the figure was -14.65%; with `Cc1cn2nc(N3CCCC3C(=O)N3CCSCC3)sc2n1` (stereo unspecified), -34.07%; with `CCC(=O)CNC(=O)CCn1nc2ccccn2c1=O`, -17.3%.
Take `NC(=O)NC(=O)CCN1CCC(C(=O)c2cc(F)ccc2F)CC1`: the “Percent Effect” value is -46.12%.
As for `COc1cc(-c2noc(C(CC(C)C)N3CCCCC3=O)n2)ccn1` (stereo unspecified), the “Percent Effect” value was -8.352%.
With `COc1ccc(C2CCCCCN2S(=O)(=O)N(C)C)cc1` (stereo unspecified) the figure was -32.58%; with `CCOC(=O)C1CC2(CCCCC2)N2CCC(=O)N12` (stereo unspecified), 121.9%.
`CN(C(=O)c1cccc(Cl)c1)C1CCN(c2ccccn2)CC1`: the “Percent Effect” value is 127.4%.
On to `CCCN1CCN(C(=O)c2cc[nH]n2)[C@H]2CS(=O)(=O)C[C@H]21`, for which the “Percent Effect” value was 3.177%.
`O=c1[nH]c(C2CCOC2)nc2ccc(Br)cc12` (stereo unspecified): the “Percent Effect” value is on record as -44.09%.
For `Cc1ccoc1C(=O)N1CC[C@H]2[C@H](C[C@@H](CN3CCCC3)N2C)C1.O=C(O)C(F)(F)F.O=C(O)C(F)(F)F` the value was 96.15%; for `Cc1ccoc1C(=O)N1CC(C(=O)NCC2CC2)C2(CCOCC2)C1` (stereo unspecified), -3.998%.
For `C/C=C(\C)CN1C[C@@H](NC(=O)c2ccc(F)c(F)c2)C[C@H]1C(=O)NCC`, the “Percent Effect” value was -14.95%.
On to `COc1ccccc1OC1(C(=O)O)CCN(c2nc(C)cnc2C)CC1`, for which the “Percent Effect” value is -31.32%.
Turning to `Cc1cccc(-c2noc(CN3CCC(N4CCNC4=O)CC3)n2)c1`, the “Percent Effect” value is reported as 0.5199%.
For `COc1ccc(CCC(=O)NC2CCC(O)CC2)cc1OC` (stereo unspecified) the value was -0.04658%.
Turning to `CCN(Cc1cccc2c1OCCO2)C(=O)NC(C)(C)C`, the “Percent Effect” value is reported as -7.864%.
As to `COc1ccc(Cl)cc1NC(=O)CNc1ccn(CC(N)=O)n1`, the “Percent Effect” value was 12.03%.
Consider `CN(C)CCCNC(=O)c1ccnc(OCc2ccccc2)c1`, for which the “Percent Effect” value is listed as -11.72%.
Consider `CCC(C)c1noc(C2CCN(C(=O)c3cccs3)CC2)n1` (stereo unspecified), for which the “Percent Effect” value was -5.715%.
For `CCCn1cnnc1CN(C)C(=O)C1CCCN(C2CCN(C)CC2)C1` (stereo unspecified), the “Percent Effect” value is recorded as 120.4%.
As for `CCOCCN1CCN(c2ncccc2C#N)CC1CC` (stereo unspecified), the “Percent Effect” value worked out at 98.03%.
For `COc1ccccc1CNc1cnn(CC(F)F)c1` the value was 103.3%; for `CC(C)(C)OC(=O)N1CCCC[C@H]1C(=O)NCc1nccs1`, 1.043%; for `Cc1c(C(=O)N2CCSCC2)sc2nc(C(F)(F)F)ccc12`, -6%.
Regarding `CCNC(=O)[C@@H]1C[C@@H](N)CN1Cc1ccc(Sc2ccc(C)cc2)o1`, the “Percent Effect” value was determined as 5.501%.
For the compound `COCCOc1ccccc1C(=O)N1CCCCC1c1nccs1` (stereo unspecified), the “Percent Effect” value is 1.225%.
Regarding `CC(CO)NC(=O)c1ccc2[nH]/c(=N\S(C)(=O)=O)sc2c1` (stereo unspecified), the “Percent Effect” value was determined as 96.98%.
In the case of `CC1CN(C(=O)NCc2cccc(C#N)c2)CCN1CC(F)(F)F` (stereo unspecified), the “Percent Effect” value was -8.516%.
On to `COc1c(C2CCCN2C(=O)c2scnc2C)c(C)nn1C` (stereo unspecified), for which the “Percent Effect” value turned out to be 97.95%.
With `Cc1cccc(N2CCOCC3(C2)CN(c2cccnc2)C(=O)CO3)n1` (stereo unspecified) the figure was 106.1%; with `O=C(O)C(F)(F)F.O=C([C@@H]1CC[C@@H]2[C@@H](CCN2Cc2cccc(F)c2)O1)N1CCCCO1`, -25.86%.
For the compound `COc1ccc2c(c1)C(NCCc1ncc(C)s1)CCCO2` (stereo unspecified), the “Percent Effect” value is given as 17.43%.
As for `CCCC1CCN(C(=O)c2coc(COc3ccc(OC)cc3)n2)C1` (stereo unspecified), the “Percent Effect” value is reported as 13.18%.
As to `CC(=O)N1CCN(CCNS(=O)(=O)c2cc(F)ccc2C)CC1`, the “Percent Effect” value came out at 96.01%.
For `O=C(O)C(F)(F)F.O=C(c1ccccc1F)N1C[C@H]2CCC[C@@]2(COCc2ccncc2)C1` the value was -1.474%.
For the compound `CCCC(=O)N(CCCN1CCOCC1)c1nc2c(Cl)cccc2s1.Cl`, the “Percent Effect” value is reported as 31%.
Turning to `CNS(=O)(=O)c1ccc(C(=O)N2CCCCC2c2ccc(C)cc2)o1` (stereo unspecified), the “Percent Effect” value came to 124%.
On to `COc1cccc(-c2noc(C3CCN(Cc4ccc(C)cc4)C3)n2)c1.Cl` (stereo unspecified), for which the “Percent Effect” value worked out at 91%.
Take `CCCSCC(=O)N1CCCC(c2nccn2Cc2ccncc2)C1` (stereo unspecified): the “Percent Effect” value is reported as 15.91%.
For the compound `CCC(CC)CN(C)Cc1nc(-c2ccccc2NS(C)(=O)=O)oc1C`, the “Percent Effect” value is on record as -3.021%.
For `CCOc1cccnc1C(=O)N1CCC(c2ccccc2OC)C1` (stereo unspecified), the “Percent Effect” value is given as -1.787%.
With `Cc1nc(CN2C(=O)CCC23CCN(Cc2ccccn2)CC3)cs1.O=C(O)C(F)(F)F.O=C(O)C(F)(F)F`, the “Percent Effect” value was determined as 113.7%.
For `CCC[C@H]1CN(CCS(C)(=O)=O)C[C@@H]1NC(=O)c1ccn(C)n1` the value was -3.531%.
As for `CNC(=O)C1(c2cnccn2)CCCN1C(=O)c1ccccc1OC` (stereo unspecified), the “Percent Effect” value is listed as 2.763%.
With `c1cc(CN2CCc3nc(N4CCOCC4)nc(NC4CC4)c3C2)co1` the figure was 2.456%; with `O=S(=O)(CCO)Cc1ccc(OCC(F)(F)F)cc1`, 1.249%.
In the case of `CC(C)Cc1cc(C(=O)N2CCC(Cc3cnn(C)c3)C2)cc(O)n1` (stereo unspecified), the “Percent Effect” value is listed as 0.7528%.
`CCOCC1CN(C(=O)Cc2ccccn2)Cc2cnn(C)c21.O=C(O)C(F)(F)F.O=C(O)C(F)(F)F` (stereo unspecified): the “Percent Effect” value is on record as 117.4%.
For `COCCN1CCCc2sc(C(=O)Nc3ccc(C)nc3)nc21.O=C(O)C(F)(F)F` the value was 8.218%.
As for `Cn1cc(CN2CCCC3(COCCN(Cc4c[nH]nn4)C3)C2)cn1.O=C(O)C(F)(F)F.O=C(O)C(F)(F)F` (stereo unspecified), the “Percent Effect” value was determined as -3.726%.
As for `CCN(Cc1nc2c(cnn2C)c(=O)[nH]1)Cc1cccs1`, the “Percent Effect” value is reported as 17.21%.
Regarding `Cn1cc(C2CCCN2C(=O)Cn2ccc3ccccc32)cn1` (stereo unspecified), the “Percent Effect” value is 10.33%.
For the compound `O=C(CS(=O)(=O)C1CCCC1)NC1CCCc2cc(OC(F)F)ccc21` (stereo unspecified), the “Percent Effect” value is reported as -7.219%.
With `COCc1n[nH]c2c1CN(C(=O)c1ccncc1)C2.O=C(O)C(F)(F)F`, the “Percent Effect” value was -2.458%.
Turning to `CN(C)C(=O)c1nc2c(n1C)CCN(Cc1ccccc1)C2`, the “Percent Effect” value is 0.7909%.
For `CN(C)C(=O)CNC(=O)c1cc(Br)c2c(c1)OCCO2`, the “Percent Effect” value was found to be -3.612%.
As to `CCOc1nnc(CN(CC)CC(=O)NC(C)C)s1`, the “Percent Effect” value was found to be 101.2%.
On to `Cc1ccccc1-n1ncc(C(=O)N2CCCC2c2cnn(C)c2)c1C` (stereo unspecified), for which the “Percent Effect” value was -2.042%.
Take `Cc1n[nH]c(C)c1CCN(C)C(=O)c1ccc(CN2CCCCC2)cc1`: the “Percent Effect” value is recorded as -26.72%.
On to `CC(C)=CCN1CCN(C(=O)CSc2ccccn2)[C@H]2CS(=O)(=O)C[C@H]21`, for which the “Percent Effect” value is on record as 6.252%.
In the case of `CCC1CCC(N(Cc2cc(=O)n(C)c(=O)n2C)C2CC2)CC1` (stereo unspecified), the “Percent Effect” value stood at -6.586%.
For the compound `CCOCCNC(=O)c1ccn(S(=O)(=O)c2ccc(C)cc2)c1`, the “Percent Effect” value was -5.067%.
Turning to `CC(CC#N)N(C)Cc1ccc(F)cc1F` (stereo unspecified), the “Percent Effect” value is -4.017%.
For `Cc1ccccc1N1CCN(C(=O)c2cnn(C(C)C)c2)C(C)C1` (stereo unspecified), the “Percent Effect” value is on record as 2.986%.
As to `O=C(c1cc[nH]n1)N1CCCC1c1cncc(CN2CCOCC2)n1` (stereo unspecified), the “Percent Effect” value came out at 91.81%.
Take `CN(C)C(=O)CN1CCC2(CCN(Cc3nccs3)CC2)C1=O.O=C(O)C(F)(F)F`: the “Percent Effect” value stood at -19.71%.
On to `CCc1nc(CN2CCOC(Cn3nc(C)nc3C)C2)no1` (stereo unspecified), for which the “Percent Effect” value was 5.512%.
With `NC(=O)C1(c2cnccn2)CCCN1Cc1ccc(Cl)cc1` (stereo unspecified) the figure was 127.2%.
As for `COCCN1CC(C(=O)NCc2ccc(C)s2)CC1=O` (stereo unspecified), the “Percent Effect” value was -3.089%.
Regarding `CN1CCCc2cc(-c3cncn3CCNC3CCS(=O)(=O)C3)ccc21.Cl` (stereo unspecified), the “Percent Effect” value stood at 82.25%.
With `Cc1ccc(CNCc2nnc3n2CC(C(F)(F)F)CC3)cc1` (stereo unspecified) the figure was -7.096%; with `CCn1cc(C(=O)NC2CCN(S(C)(=O)=O)CC2)c2ccccc21`, -0.7206%.
On to `CC(C)N1CCC(C(=O)N2CCC(C(O)c3nccn3C)CC2)CC1` (stereo unspecified), for which the “Percent Effect” value worked out at 119.5%.
Take `CNC(=O)NC(=O)CN(C)C(c1cccnc1)c1ccc(F)cc1F` (stereo unspecified): the “Percent Effect” value was determined as -23.22%.
For `O=C(c1ccc[nH]1)N1CCc2ncc(Cn3cccn3)n2CC1` the value was 112.6%; for `CC(C(=O)NCc1ccc(N2CCNC(=O)C2)cc1)n1cncn1` (stereo unspecified), -3.383%; for `CNc1nc2c(c(C(=O)N3CCCC3)n1)CN(C(=O)c1cccs1)CC2`, 93.6%.
Regarding `CC1CCCN(C(=O)CCc2cccnc2)C1` (stereo unspecified), the “Percent Effect” value is recorded as -4.583%.
For `COc1ccc(OCC(C)NS(C)(=O)=O)cc1` (stereo unspecified) the value was -2.499%.
With `COC(=O)CNC(=O)c1cccc(C(=O)N(C)c2ccccc2)c1`, the “Percent Effect” value is reported as -13.83%.
Turning to `CCc1ccc(O)c(C(=O)N2CCCN(CC(=O)N(CC)CC)CC2)c1`, the “Percent Effect” value is -4.449%.
For `CCc1nc(CN2CCCN(C(=O)CC3CCCC3)CC2)cs1`, the “Percent Effect” value is given as -10.08%.
Regarding `Cc1noc([C@H]2C[C@@H]3CCN(C(=O)c4cccn4C)C[C@H]3O2)n1`, the “Percent Effect” value came to 59.05%.
Take `CC(=O)N1CCOCC(Cc2ccc3c(ccn3C)c2)C1` (stereo unspecified): the “Percent Effect” value stood at 138.8%.
With `CC(C)n1cc(CN2CCCN(C(=O)c3nccnc3N)CC2)cn1` the figure was -14.33%.
In the case of `Cc1cc(C)c(C(=O)N2CCc3c(ncn3CCc3ccccc3)C2)[nH]1`, the “Percent Effect” value is on record as -5.733%.
On to `CN(Cc1ccc(F)cc1)[C@@H]1CN(S(=O)(=O)N(C)C)C[C@H]1O`, for which the “Percent Effect” value is recorded as 124.5%.
In the case of `COc1cccc2c1OCCCN(c1nc(C)nc3c1CCNCC3)C2`, the “Percent Effect” value was -7.329%.
With `O=C1CC(NCc2ccc(OC(F)F)cc2)CN1Cc1cccc(F)c1` (stereo unspecified) the figure was 2.286%.
With `CCN1C[C@H]2CCN(C(C)=O)CC[C@H]2S1(=O)=O` the figure was 7.241%; with `CCCn1cc(C(=O)NC2CCN(CC(=O)NC3CC3)CC2)c(C)n1`, -20.41%; with `CSc1nccc(N2C[C@@H]3CC[C@H](C2)N(CC2CCC2)C3=O)n1`, 23.13%.
Regarding `Cn1ccnc1-c1cnn(CC(=O)Nc2ccnn2C)c1`, the “Percent Effect” value is reported as -5.253%.
For `CN(C)C(=O)c1nc2c(s1)CCN(C(=O)c1ccc(Cl)cc1)CC2` the value was -17.04%.
Regarding `Cc1nc(-c2ccccc2)n(CC(=O)NCC(C)C)n1`, the “Percent Effect” value worked out at -0.5584%.
For the compound `CN(C)c1nccnc1C1CCCN(c2cnccn2)C1` (stereo unspecified), the “Percent Effect” value worked out at 115.4%.
Take `COc1ccc(-c2n[nH]cc2CN(C)Cc2nonc2C)c(F)c1`: the “Percent Effect” value is -4.147%.
For the compound `CC(=O)Nc1ccc2nc(CN(C)Cc3noc(C)n3)ccc2c1`, the “Percent Effect” value is reported as 88.54%.
`N#Cc1cccnc1N1CCCN(C(=O)CCc2cccs2)CC1`: the “Percent Effect” value was -1.405%.
In the case of `COc1ccc(Cl)cc1-n1cnc(CCNC(C)=O)c1`, the “Percent Effect” value was -30.19%.
As for `Cc1ccc(=O)n(CC2(O)CCN(Cc3cnn(C)c3)CC2)n1`, the “Percent Effect” value came to 99.25%.
Turning to `Cc1cc(CN2CCN(S(=O)(=O)c3c(C)c(Cl)cc(C)c3Cl)CC2)on1`, the “Percent Effect” value turned out to be 85.02%.
Regarding `O=C(Cc1ccsc1)N1C[C@@H]2C[C@@H](c3nnc(C4CC4)o3)O[C@@H]2C1`, the “Percent Effect” value turned out to be 1.752%.
